Bioassay records: PubChem BioAssay, National Center for Advancing Translational Sciences (NCATS)
Sm TGR block – blocks Schistosoma mansoni thioredoxin glutathione reductase. Potency, µM (highest dose often 114 µM), inactives show top-dose activity change, negative = inhibition, actives largely listed as inhibitors. purified TGR, DTNB reduction, TNB absorbance 405 nm. Q962Y6. AID 485364. hit rate 3% among 360,000; note: potency is the fitted concentration of half-maximal effect; nearly all actives have a fitted effect of over 60% in size
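First, TGR (20 nM dispensed) and NADPH were mixed with compound. Second, a 15 min room-temperature incubation followed. Third, further NADPH and then DTNB were added to start the reaction. Finally, TNB absorbance was monitored kinetically.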
FMDV inh – antivirals against foot and mouth disease virus; hit rate 1.2% among 410,000; FMDV antiviral cell-based qHTS; Potency, µM (top dose mostly 57.9 µM), inactives show top-dose activity change, negative = inhibition, hits mostly inhibitors; AID 1159524; calls by dose curve; tested in HEK293T cells; note: read-out not given here; potency is the fitted concentration of half-maximal effect; nearly all actives have a fitted effect of over 45% in size
HCMV antiviral – blocks human cytomegalovirus replication; hit rate 4.5% among 410,000; activity change, negative = inhibition, % at 57.5 µM; HFF cells, HCMV-luciferase reporter, 72 h; hits give low values; AID 1259415; in the data active = activity change below about -60%; inconclusive = no clear call, values can overlap the other calls; inactive = above about -39%
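Luciferase read-out from HCMV-luciferase-infected HFFs (MOI 1 PFU/cell) 72 h post infection at 37C; compounds added after 16 h cell attachment; activity normalized between buffer-only basal and Salinomycin (10uM) inhibitor controls.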
Vaccinia Venus – inhibitors of vaccinia virus (Venus reporter); Vaccinia virus Venus reporter expression, fluorescence; Potency, µM (titrated, usually from 36.5 µM), for the others: at the highest dose activity change, negative = inhibition, hits mostly inhibitors; hit rate 0.46% among 330,000; calls by dose curve; tested in A549 cells; note: potency is the fitted concentration of half-maximal effect; nearly all actives have a fitted effect of over 30% in size
Vaccinia mCherry – inhibitors of vaccinia virus infection (mCherry reporter signal). Vaccinia virus mCherry reporter infection, fluorescence. Potency, µM (titrated, usually from 36.5 µM), for inactives: at the top dose activity change, negative = inhibition, usual class: inhibitors. hit rate 0.63% among 310,000; calls by dose curve; tested in A549 cells; note: potency is the fitted concentration of half-maximal effect; nearly all actives have a fitted effect of over 35% in size
HCV inh – blocks hepatitis C virus | hit rate 3.4% among 340,000 | Potency, µM (series often up to 41.8 µM), inactives show at the highest dose activity change, negative = inhibition, actives largely listed as inhibitors | Huh7.5.1 HCVcc-Cre infection, luciferase reporter, 44 h; note: potency is the fitted concentration of half-maximal effect
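Whole-lifecycle infectious HCVcc-Cre system; cells 1,000/well, compound then virus (~0.5 moi) added 4 h after plating, 44 h culture. Luciferase read 15 sec following 15 min substrate incubation, room temp.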
* hit, by the source's call; i = inactive; u = inconclusive; x = not tested or not shown; [ ] = remark or other dose. Compounds with a hit are over-represented: about 9.3% of the library has one in this group of screens. Unless noted, calls come from the whole dose curve; as a rule, active = well fitted curve in the direction sought with a large enough effect; inconclusive = small, poorly fitted or top-dose-only effect, or another doubt; inactive = no such curve, though single readings can be large; an effect the other way counts as inactive or inconclusive. % is set by controls: 0 for no effect and ±100 for the full control effect.

SMILES | Sm TGR block | FMDV inh | HCMV antiviral | Vaccinia Venus | Vaccinia mCherry | HCV inh
c1cc2c(cn1)cnc1cscc12 | 1% | 13% | -63* | x | x | -3%
COC(=O)c1c(C)[nH]c(C(=O)OCC(=O)c2c(N)n(CC(C)C)c(=O)n(C)c2=O)c1C | x | u | -27 | -9% | i | 4µM*
O=C(c1ccccc1)c1ccc2nc(N3CCN(c4ccc(F)cc4)CC3)c3nncn3c2c1 | -2% | -15% | -67* | u | u | x
CN(CCCC(=O)Nc1ccncc1)S(=O)(=O)c1ccc(Cl)cc1 | -4% | u | -38 | x | x | 10µM*
COC(=O)[C@H](C)NC(=O)NC(C)CCc1ccccc1 (stereo not given in full) | 4% | -19% | -12 | 2% | i | 8%
CCCSc1cc(NCCOC(=O)CCC)c([N+](=O)[O-])c2nonc12 | 2µM* | 0% | u | -13% | -23% | -4%
CCCCn1c(SCC(=O)Nc2ccc(OC)cc2)nc2ccc(N3CCOCC3)cc2c1=O | 28µM* | 1% | 45 | x | x | 5%
Cc1ccc(S(=O)(=O)N2CCCCC2)cc1NC(=O)Nc1ccc(Cl)cc1Cl | -4% | u | 10 | -28% | -6% | -2%
COc1ccc(-c2nn(CCC#N)cc2/C=N/O)cc1 | 0% | 1% | -23 | -6% | 2% | 6%
CC(C)CCN(C)c1ccc(/C=N/n2cnnc2)cc1 | u | 0% | -23 | -17% | x | -3%
Nc1ccccc1NC(=O)c1ccccc1 | -28% | 15% | 45 | -22% | u | 1%
Cc1cc(N2CCN(C)CC2)nc2ccc(NC(=O)Nc3ccccc3Cl)cc12 | 3% | 20% | -100* | -11% | -9% | x
Cc1cc(-c2ccc(C)c(S(=O)(=O)NCc3ccc(Br)cc3)c2)on1 | -1% | -7% | -64* | x | x | u
CCOC(=O)c1ccc(N(C(=O)c2ccco2)C(C(=O)NC2CCCCC2)c2ccncc2)cc1 (stereo not given) | -17% | 11% | -3 | -1% | -14% | -17%
COc1ccc(CCNC(=S)Nc2ccccc2)cc1 | -22% | 27% | -35 | x | x | u
C=CC(=O)NCCCc1cc(C(C)(C)C)c(O)c(C(C)(C)C)c1 | -30% | 0% | -96* | u | u | u
CC(C)(C)c1ccc(OCCCCCCN2CCNCC2)cc1 | x | -13% | u | -5%[7.34 µM] | -16%[7.34 µM] | 7.9µM*
O=C(Nc1cccc(-c2csc(Nc3cccc(C(F)(F)F)c3)n2)c1)c1cc([N+](=O)[O-])cc(C(F)(F)F)c1 | -1% | 40µM* | 24 | -30% | u | u
COc1ccc(NC(=O)c2ccc(Cl)c(S(=O)(=O)N3CC(C)OC(C)C3)c2)cn1 (stereo not given) | 0% | u | -90* | x | x | 3.2µM*
O=C(O)Cn1c(COc2ccc(Cl)cc2)nc2ccccc21 | 2% | -12% | -36 | x | x | 11%
COc1ccc(C(CC(=O)N2CCC3(CC2)OCCO3)NS(=O)(=O)c2ccc(C)cc2)cc1 (stereo not given) | -4% | -10% | 30 | -21% | x | -18%
CC(CN1CCCCC1)OC(=O)C1c2ccccc2Oc2ccccc21 (stereo not given) | 1% | -12% | 26 | -9% | -6% | 10%
CC(C)(C)OC(=O)N1CCC(C(=O)N2CCCCCC2)CC1 | -3% | -16% | 14 | -10% | x | 16%
N#Cc1cccnc1N1CCN(C(=O)c2cccc3c2C(=O)c2ccc(Cl)cc2S3(=O)=O)CC1 | -32% | -10% | 32 | -9% | i | 13µM*
COC(=O)c1ccc(C(c2c(C)[nH][nH]c2=O)c2c(C)[nH][nH]c2=O)cc1 | -7% | -14% | -17 | x | x | 10%
CCOc1ccc(-c2c[n+]3c(n2-c2ccccc2)CCCCC3)cc1 | 0% | u | -98* | x | x | u
O=C(Cn1c(=O)c2cccn2c2ccccc21)NCc1cccc(F)c1 | 4% | 6% | u | -11% | i | -11%
Cc1ccc(CNC(=O)CS(=O)(=O)CC(=O)O)cc1 | 0% | 0% | 40 | -1% | -16% | 8%
